This is a sample that favours compounds with a hit; in the whole collection about 8.7% have one here.
G9a inh: inhibitors of human histone lysine methyltransferase G9a | Q96KQ7 | G9a H3K9 monomethylation, AlphaScreen, 2 h | Potency, µM (titrated, usually from 102 µM), actives largely listed as inhibitors | 350,000 tested, 8.8% active; also: nearly all actives have a fitted effect of over 75% in size
Target sequence (Q96KQ7 913-1193 limits assumed): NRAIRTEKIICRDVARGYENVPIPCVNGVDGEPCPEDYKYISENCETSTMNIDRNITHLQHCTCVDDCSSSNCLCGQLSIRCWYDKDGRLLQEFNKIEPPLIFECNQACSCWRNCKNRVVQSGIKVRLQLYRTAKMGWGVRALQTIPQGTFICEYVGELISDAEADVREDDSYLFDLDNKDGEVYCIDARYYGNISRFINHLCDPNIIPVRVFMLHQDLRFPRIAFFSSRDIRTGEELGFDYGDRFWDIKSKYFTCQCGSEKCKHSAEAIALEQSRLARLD
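Readings reflect AlphaScreen signal from monomethyl-H3K9 antibody detection. HMT at 20 nM; substrate b-H3K9 500 nM; cofactor SAM 20 uM; 2 h RT reaction; compounds tested as titrations in qHTS with 15 min preincubation.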
Sfp PPTase inh: Sfp phosphopantetheinyl transferase inhibition. Q9F4F7. Biochemical Sfp PPTase activity, qHTS. Potency, µM, usual class: inhibitors. 310,000 tested, 3.5% active;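 also: the enzyme is Sfp with the accession as filed and its product quenches rhodamine fluorescence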
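With Hepes-Na pH 7.6 buffer containing 10 mM MgCl2, Sfp (15 nM) modified BHQ-2-YbbR (12.5 uM) using rhodamine-CoA (5 uM). Two reads 30 minutes apart at 525/598 nm yielded each well's rate.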
BAZ2B inh: inhibitors of human BAZ2B bromodomain; AlphaScreen BAZ2B-H3K14Ac peptide displacement; Potency, µM (top dose mostly 114 µM), hits mostly inhibitors; 360,000 tested, 4.4% active; AID 504333; also: nearly all actives have a fitted effect of over 60% in size
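In this displacement format the biotinylated H3(5-23) peptide acetylated at Lys14 serves as ligand at 50 nM, with BAZ2B at 50 nM in PBS pH 7.4 containing 0.01% Tween-20. Donor and acceptor beads are 10 ug/mL final.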
12-LOX inh: blocks human arachidonate 12S-lipoxygenase | P18054 | purified 12hLO, xylenol orange hydroperoxide absorbance | Potency, µM (series often up to 108 µM), hits mostly inhibitors | 580,000 tested, 1.1% active | AID 1671190
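Purified human 12hLO (150 nM final) in 25 mM Hepes, 0.01% Triton X-100, pH 7.0 was preincubated 15 min at room temperature with compound. Then 40 uM arachidonic acid was added, 30 min. Hydroperoxide was read by Fe-XO absorbance ratio 573/405 nm.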
HP1b binding inh: inhibitors of HP1-beta chromodomain binding to methylated histone tails; AlphaScreen HP1-beta / biotin-H3K9me3 peptide binding; Potency, µM (titrated, usually from 114 µM), hits mostly inhibitors; 390,000 tested, 0.56% active; also: nearly all actives have a fitted effect of over 70% in size
Target sequence (P83916 whole entry, looked up): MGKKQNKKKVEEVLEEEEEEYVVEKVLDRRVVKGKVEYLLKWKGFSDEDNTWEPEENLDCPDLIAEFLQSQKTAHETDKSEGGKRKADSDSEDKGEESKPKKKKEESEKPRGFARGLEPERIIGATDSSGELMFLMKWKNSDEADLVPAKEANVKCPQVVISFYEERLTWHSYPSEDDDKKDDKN
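Compound inhibition of the preformed complex between 50 nM HP1-beta and 50 nM biotinylated H3K9me3 peptide was read by AlphaScreen. Buffer was PBS pH 7.4 with 0.01% Tween-20. Incubations ran 30 min at room temperature, with 10 ug/mL donor/acceptor beads.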
JMJD2A Tudor inh: inhibitors of human JMJD2A Tudor domain. O75164. AlphaScreen JMJD2A-Tudor / H3K4me3 peptide binding. Potency, µM (series often up to 114 µM), hits mostly inhibitors. 390,000 tested, 4.4% active. AID 504339; also: nearly all actives have a fitted effect of over 50% in size
Numbers stand for hits; [ ] = another dose, or the depositor's remark. Calls follow the shape of the dose curve; as a rule, active = well fitted curve in the direction sought with a large enough effect; inconclusive = small, poorly fitted or top-dose-only effect, or another doubt; inactive = no such curve, though single readings can be large; an effect the other way counts as inactive or inconclusive.

`Cc1cccc(NC(=O)CSCC(=O)Nc2cc(S(=O)(=O)N3CCOCC3)ccc2OC(C)C)c1` gave G9a inh inactive, BAZ2B inh inactive, 12-LOX inh inactive, HP1b binding inh inactive and JMJD2A Tudor inh inactive.
`O=c1cc(N2CCOCC2)oc2c(N3CCOCC3)nccc12` gave 12-LOX inh inactive.
`COc1ccc(C2(c3ccc(O)cc3O)CC(c3ccccc3Cl)NC(=S)N2)cc1` (stereo not drawn) gave G9a inh inconclusive, Sfp PPTase inh inactive, BAZ2B inh 28.2µM, 12-LOX inh 17.8µM, HP1b binding inh inconclusive and JMJD2A Tudor inh 50.1µM.
For c1ccc2c(c1)ncn2Cc1nnc2sc(-c3ccncc3)nn12 the results were G9a inh inconclusive, Sfp PPTase inh 15.8µM, BAZ2B inh inactive, 12-LOX inh inactive, HP1b binding inh inactive and JMJD2A Tudor inh inconclusive.
`Cc1ccc(-c2csc3nnc(SCC(=O)N4CCN(Cc5ccccc5)CC4)n23)cc1` gave G9a inh 25.1µM, Sfp PPTase inh inactive, BAZ2B inh inactive, 12-LOX inh inactive, HP1b binding inh inactive and JMJD2A Tudor inh inactive.
CCOC(=O)c1ccc(N=Nc2c(C)[nH]n(-c3ccccc3)c2=O)cc1 was read as G9a inh 4µM, Sfp PPTase inh inactive, BAZ2B inh inconclusive, 12-LOX inh inactive, HP1b binding inh inactive and JMJD2A Tudor inh inconclusive.
O=C(O)CCNC(=O)N1CCCC(c2cccc(C(=O)O)c2)C1 (stereo not drawn) was read as 12-LOX inh inactive.
`CCn1c2ccccc2c2cc(NC(=O)COC(=O)Cc3cn4ccsc4n3)ccc21` gave G9a inh inactive, Sfp PPTase inh inactive, BAZ2B inh inactive, 12-LOX inh inactive, HP1b binding inh inactive and JMJD2A Tudor inh 35µM.
Screening Cc1cc2nc3n(c(=O)c2n1CC(=O)Nc1ccc(Cl)cc1F)CCCC3 returned 12-LOX inh 22.4µM.
CCc1nnc2n1N=C(c1ccc([N+](=O)[O-])cc1)CS2 was read as G9a inh 35.5µM, Sfp PPTase inh inactive, BAZ2B inh inactive, 12-LOX inh inactive, HP1b binding inh inactive and JMJD2A Tudor inh inactive.
Screening CN(C)C(=O)C1CCC(C)(C(=O)O)C1(C)CI (stereo not drawn) returned 12-LOX inh 39.8µM.
CCCN1C=NS(=O)(=O)c2cc(C(=O)NCCc3ccccc3)ccc21 was read as 12-LOX inh inactive.
CC(C)C[C@@H]1N[C@H](C(=O)N2CCN(C)CC2)Cc2c[nH]c3cccc1c23 was read as 12-LOX inh inactive.
For CN(C)CCN(C(=O)c1ccc2ccccc2c1)c1nc2c(F)cc(F)cc2s1 the results were G9a inh 50µM, Sfp PPTase inh inactive, BAZ2B inh inactive, 12-LOX inh inconclusive, HP1b binding inh inactive and JMJD2A Tudor inh inconclusive.
`CCC(=O)Nc1ccc(N2CCCCC2)cc1` gave G9a inh inactive[12.7 µM], Sfp PPTase inh inactive, BAZ2B inh inactive, 12-LOX inh inactive, HP1b binding inh inactive and JMJD2A Tudor inh inactive.
CN(C)c1ccc(CN(C(=O)COc2ccc(Br)cc2)C2CCS(=O)(=O)C2)cc1 (stereo not drawn) was read as G9a inh 50µM, Sfp PPTase inh inactive, BAZ2B inh 45µM, 12-LOX inh inactive, HP1b binding inh inactive and JMJD2A Tudor inh 40µM.
For CCC(=O)Nc1ccc(-c2csc(NC(C)COC)n2)cc1 (stereo not drawn) the results were 12-LOX inh inactive.
For Cc1cc(C)c2nc(N3CCCN(C(=O)c4ccco4)CC3)c(C#N)cc2c1 the results were G9a inh inconclusive, Sfp PPTase inh 45µM, BAZ2B inh inconclusive, 12-LOX inh inconclusive, HP1b binding inh inactive and JMJD2A Tudor inh inactive.
Screening COCC1CN(C(=O)CCn2nc(C)cc2C)CC12CCOCC2 (stereo not drawn) returned 12-LOX inh inactive.
For COc1cc(/C=C/C(=O)Nc2ccc(OC)c(S(=O)(=O)N3CCOCC3)c2)ccc1OC(F)F the results were 12-LOX inh inactive, HP1b binding inh inactive and JMJD2A Tudor inh inactive.
For CC(=O)N(C1=C(O)c2ccccc2C(=O)C1=O)C1CCCCC1 the results were G9a inh inactive, Sfp PPTase inh inactive, BAZ2B inh inconclusive, 12-LOX inh inconclusive, HP1b binding inh inactive and JMJD2A Tudor inh inactive.
For S=c1[nH]nc(Nc2ccccc2Cl)s1 the results were G9a inh 1.4µM, Sfp PPTase inh inactive, BAZ2B inh 45µM, 12-LOX inh 32µM, HP1b binding inh 22µM and JMJD2A Tudor inh 6.3µM.
`CC(=O)Nc1ccc(-c2nc(N3CCCC3)sc2C)cc1` gave 12-LOX inh 5.6µM.
Screening O=C(Cc1ccc(Cl)cc1)N1CCC2(CC1)NC(=O)N(c1ccccc1Cl)N2 returned 12-LOX inh 1.41µM.
For S=c1nc(C2CCCCC2)n(-c2ccccc2)[nH]1 the results were G9a inh 3.55µM, Sfp PPTase inh inactive, BAZ2B inh inactive, 12-LOX inh inconclusive, HP1b binding inh inactive and JMJD2A Tudor inh 15.8µM.
`Cc1ccc(S(=O)(=O)NC2CC2)cc1C(=O)Nc1ccccc1C(C)C` gave 12-LOX inh inactive.
`Cc1ccc(-c2cnc(CCC(=O)N(C)C(C)c3ccc(S(N)(=O)=O)cc3)o2)cc1C` (stereo not drawn) gave 12-LOX inh inactive.
`Cc1cnc(NC(=O)Cc2ccc3ccccc3c2)s1` gave 12-LOX inh inactive.
Screening CCOc1ccccc1C(=O)N1CCC[C@H]1c1nc(-c2ccc(F)cc2)no1 returned 12-LOX inh inactive.
For N#C/C(=C\C=C\c1ccccc1[N+](=O)[O-])C(=O)NCc1ccccc1 the results were G9a inh 40µM, Sfp PPTase inh inactive, BAZ2B inh inconclusive, 12-LOX inh inactive, HP1b binding inh inconclusive and JMJD2A Tudor inh inconclusive.
Cc1ccc(-n2cc(CNCCc3ncc(C)[nH]3)c(-c3ccc(F)cc3)n2)cc1 was read as G9a inh inactive, Sfp PPTase inh 56.2µM, BAZ2B inh inconclusive, 12-LOX inh inactive, HP1b binding inh inactive and JMJD2A Tudor inh 56.2µM.

From PubChem
